# In the supplement of paper PMC8728848:
# The entries come from a sample that favours the strongest signals as a whole.
# Legend:
# Assay in all cases: glycan array binding signal (z-score within array); higher = stronger binding
# Conditions in all cases: glycan notation: IUPAC condensed, linker removed
# GalNAc(b1-4)GlcNAc = biological target: GalNAc(b1-4)GlcNAc
# Procedure, shortened: (§1)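 Glycan array binding is given as a within-array Z-score, which can be read as non-binding when negative. The arrays, 3228 of them, came from the Consortium for Functional Glycomics database and were retained only where the protein sequence was available. Z-scores were averaged across arrays of the same protein sequence at different concentrations or buffers and across linkers.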
# [1] = biological target: GlcNAc(b1-2)Man(a1-3)[GlcNAc(b1-4)][GlcNAc(b1-2)Man(a1-6)]Man(b1-4)GlcNAc(b1-4)[Fuc(a1-6)]GlcNAc
# Procedure, shortened: as §1
# GlcNAc(b1-3)Fuc = biological target: GlcNAc(b1-3)Fuc
# Procedure, shortened: as §1
# [2] = biological target: GlcNAc(b1-3)Gal(b1-4)GlcNAc(b1-2)Man(a1-3)[GlcNAc(b1-3)Gal(b1-4)GlcNAc(b1-2)Man(a1-6)]Man(b1-4)GlcNAc(b1-4)GlcNAc
# Procedure, shortened: as §1
# [3] = biological target: GlcNAc(b1-3)Gal(b1-4)GlcNAc(b1-3)Gal(b1-4)GlcNAc(b1-3)Gal(b1-4)GlcNAc(b1-2)[GlcNAc(b1-3)Gal(b1-4)GlcNAc(b1-3)Gal(b1-4)GlcNAc(b1-3)Gal(b1-4)GlcNAc(b1-6)]Man(a1-6)[GlcNAc(b1-3)Gal(b1-4)GlcNAc(b1-3)Gal(b1-4)GlcNAc(b1-3)Gal(b1-4)GlcNAc(b1-2)Man(a1-3)]Man(b1-4)GlcNAc(b1-4)[Fuc(a1-6)]GlcNAc
# Procedure, shortened: as §1
# [4] = biological target: GlcNAc(b1-3)Gal(b1-4)GlcNAc(b1-3)Gal(b1-4)GlcNAc(b1-3)Gal(b1-4)GlcNAc(b1-3)Gal(b1-4)GlcNAc(b1-2)Man(a1-3)[GlcNAc(b1-3)Gal(b1-4)GlcNAc(b1-3)Gal(b1-4)GlcNAc(b1-3)Gal(b1-4)GlcNAc(b1-3)Gal(b1-4)GlcNAc(b1-2)Man(a1-6)]Man(b1-4)GlcNAc(b1-4)[Fuc(a1-6)]GlcNAc
# Procedure, shortened: as §1
# [5] = biological target: GlcNAc(b1-3)Gal(b1-4)GlcNAc(b1-6)[GlcNAc(b1-3)]Gal(b1-4)GlcNAc
# Procedure, shortened: as §1
# Kdn(a2-3)Gal(b1-3)GalNAc = biological target: Kdn(a2-3)Gal(b1-3)GalNAc
# Procedure, shortened: as §1
# Kdn(a2-3)Gal(b1-4)Glc = biological target: Kdn(a2-3)Gal(b1-4)Glc
# Procedure, shortened: as §1
# [6] = biological target: Man(a1-2)Man(a1-3)[Man(a1-2)Man(a1-6)]Man(a1-6)[Man(a1-2)Man(a1-2)Man(a1-3)]Man(b1-4)GlcNAc(b1-4)GlcNAc
# Procedure, shortened: as §1
# Man(a1-6)Man = biological target: Man(a1-6)Man
# Procedure, shortened: as §1
# [7] = biological target: Neu5Ac(a2-3)Gal(b1-3)GalNAc(b1-4)[Neu5Ac(a2-8)Neu5Ac(a2-3)]Gal(b1-4)Glc
# Procedure, shortened: as §1
# Neu5Ac(a2-3)Gal(b1-4)Glc = biological target: Neu5Ac(a2-3)Gal(b1-4)Glc
# Procedure, shortened: as §1
# [8] = biological target: Neu5Ac(a2-3)Gal(b1-4)GlcNAc(b1-2)Man(a1-3)[GlcNAc(b1-4)][Neu5Ac(a2-3)Gal(b1-4)GlcNAc(b1-2)Man(a1-6)]Man(b1-4)GlcNAc(b1-4)GlcNAc
# Procedure, shortened: as §1
# [9] = biological target: Neu5Ac(a2-3)Gal(b1-4)GlcNAc(b1-2)[Neu5Ac(a2-3)Gal(b1-4)GlcNAc(b1-6)]Man(a1-6)[Neu5Ac(a2-3)Gal(b1-4)GlcNAc(b1-2)Man(a1-3)][GlcNAc(b1-4)]Man(b1-4)GlcNAc(b1-4)GlcNAc
# Procedure, shortened: as §1
# [10] = biological target: Neu5Ac(a2-3)Gal(b1-4)[Fuc(a1-3)]GlcNAc(b1-6)[Gal(b1-3)]GalNAc
# Procedure, shortened: as §1
# [11] = biological target: Neu5Ac(a2-6)Gal(b1-4)GlcNAc(b1-2)Man(a1-6)Man(b1-4)GlcNAc(b1-4)GlcNAc
# Procedure, shortened: as §1
# [12] = biological target: Neu5Ac(a2-6)Gal(b1-4)GlcNAc(b1-2)Man(a1-6)[GlcNAc(b1-2)Man(a1-3)]Man(b1-4)GlcNAc(b1-4)GlcNAc
# Procedure, shortened: as §1
# [13] = biological target: Neu5Ac(a2-6)Gal(b1-4)GlcNAc(b1-3)Gal(b1-4)GlcNAc(b1-3)Gal(b1-4)GlcNAc(b1-2)Man(a1-3)[Neu5Ac(a2-6)Gal(b1-4)GlcNAc(b1-3)Gal(b1-4)GlcNAc(b1-3)Gal(b1-4)GlcNAc(b1-2)Man(a1-6)]GalNAc
# Procedure, shortened: as §1
# [14] = biological target: Neu5Ac(a2-6)Gal(b1-4)GlcNAc(b1-3)GalNAc
# Procedure, shortened: as §1
# [15] = biological target: Neu5Ac(a2-6)GalNAc(b1-4)GlcNAc6S
# Procedure, shortened: as §1
# [16] = biological target: Neu5Ac(a2-8)Neu5Gc(a2-3)Gal(b1-4)GlcNAc
# Procedure, shortened: as §1
# [17] = biological target: Neu5Ac9Ac(a2-3)Gal(b1-4)GlcNAc
# Procedure, shortened: as §1
# [18] = biological target: Neu5Ac9Ac(a2-6)Gal(b1-4)GlcNAc
# Procedure, shortened: as §1
# Neu5Gc(a2-6)GalNAc = biological target: Neu5Gc(a2-6)GalNAc
# Procedure, shortened: as §1
# [19] = biological target: Neu5Gc(a2-8)Neu5Gc(a2-3)Gal(b1-4)GlcNAc(b1-3)Gal(b1-4)GlcNAc
# Procedure, shortened: as §1
binder,measurement,setting,value
PX9937A-bvu-521-23-521 (Bacteroides vulgatus) (protein) LDLAPEDYYGAGNFWKEASQPKAFMLGLHAQLRSYYDMFYTLGELRGGTQRVGTSSLNTSLNYADIRSQNISEDIPGISNWNGLYSPIMQVNHFIQEVENGCTFLDDATRSRYLGQAYGMRALYYFMLYRTFGGVPLITKVDILDGKPSADKFYVERATPEATMEFIKADINKSENYFGNNTSFDAYDWSRYATLMLKAEIYMWAAKVSITGFTATGATDLQTAKTALSGIIGHFELMDNFASIFSCDNKKNTEIIFAMPFIEGEASNDGGRFLYQDAVFLGQAYGRNGKVIEKDTLNLKGTGGVFRDEYTEDFWKTFKEGDSRRDATFMEYYMKNDNGTLSEFGCVMKKRIGTINSNDNRIYISDIPVYRYADALLMMAEIENGLNNPCASYINEVRKRAYGDTFEENKYTEGSYAENELAILQERDKEFVSEGKRWFDVLRMHDASGRSLVFSANANYPGTNPILGTEEAYKMLWPVNIGTLNVNPLLTQTPGYGKK,glycan array binding signal (z-score),GalNAc(b1-4)GlcNAc,2.94
same,glycan array binding signal (z-score),[1],-0.211
same,glycan array binding signal (z-score),GlcNAc(b1-3)Fuc,2.63
same,glycan array binding signal (z-score),[2],2.54
same,glycan array binding signal (z-score),[3],-0.128
same,glycan array binding signal (z-score),[4],-0.708
same,glycan array binding signal (z-score),[5],-0.214
same,glycan array binding signal (z-score),Kdn(a2-3)Gal(b1-3)GalNAc,2.84
same,glycan array binding signal (z-score),Kdn(a2-3)Gal(b1-4)Glc,-0.287
same,glycan array binding signal (z-score),[6],-0.427
same,glycan array binding signal (z-score),Man(a1-6)Man,4.8
same,glycan array binding signal (z-score),[7],0.038
same,glycan array binding signal (z-score),Neu5Ac(a2-3)Gal(b1-4)Glc,0.96
same,glycan array binding signal (z-score),[8],-0.062
same,glycan array binding signal (z-score),[9],-0.581
same,glycan array binding signal (z-score),[10],-0.51
same,glycan array binding signal (z-score),[11],-0.252
same,glycan array binding signal (z-score),[12],-0.416
same,glycan array binding signal (z-score),[13],0.232
same,glycan array binding signal (z-score),[14],-0.431
same,glycan array binding signal (z-score),[15],0.342
same,glycan array binding signal (z-score),[16],10.6
same,glycan array binding signal (z-score),[17],0.442
same,glycan array binding signal (z-score),[18],0.304
same,glycan array binding signal (z-score),Neu5Gc(a2-6)GalNAc,-0.419
same,glycan array binding signal (z-score),[19],-0.58
